# The campaign covered roughly 13,000 compounds. About 3,200 (25%) showed an effect of 50% or more. This is one part of the list.
# Test system: P. falciparum stage V gametocytes
# Design: BacTiter-Glo ATP luminescence viability of purified stage V gametocytes in 384-well plates, per cent inhibition versus DMSO
# Details: 48 h, 5 µM; inhibitor
row,SMILES,% Inhibition [%]
1,Cc1cccc2nc(-c3cccc(-c4cccc(CNCCN5CCNCC5)c4)c3)[nH]c12 [TCMDC-132873],108
2,O=C(O)C(F)(F)F.c1cc(-c2ccc(CNCCCN3CCOCC3)cc2)cc(-c2nc3ccccc3[nH]2)c1 [TCMDC-132548],54.17
3,Cc1cc(NCC2CCN(CC3CCCCC3)C2)nc(Nc2ccc(Cl)cc2)n1 (stereo not shown) [TCMDC-137020],-71.76
4,CC(=O)c1ccc(NC(=O)Nc2ccc3nccc(N4CCN(C)CC4)c3c2)cc1 [TCMDC-139331],-18.7
5,Oc1ccc(CN2CCC(N3CCN(CCc4ccccc4)CC3)C(O)C2)cc1Cl (stereo not drawn) [TCMDC-124627],21.13
6,O=C(Nc1ccc2c(c1)OCO2)c1cc(-c2cccnc2)cnc1NCc1ccc2c(c1)OCO2 [TCMDC-136698],-17.08
7,COc1cccc(C(O)CNc2ccnc(Nc3ccc(Cl)cc3)n2)c1 (stereo not shown) [TCMDC-136575],5.772
8,CCN(CC)CCCN(C(=O)Nc1cc(F)cc(F)c1)c1nc(-c2ccc(F)cc2)cs1 [TCMDC-136665],-54.99
9,Cc1ccc(Nc2nc(N/N=C/c3cccc([N+](=O)[O-])c3)nc(Nc3ccccc3)n2)c(C)c1 [TCMDC-124206],1.923
10,Cc1ccc2cc(C3NC(=O)c4ccccc4N3)c(Cl)nc2c1 (stereo not shown) [TCMDC-124480],-10.78
11,Cc1cc2cc(-c3ccc(CN)cc3)ccc2nc1N [TCMDC-137774],101.7
12,O=C(/C=C/c1ccc([N+](=O)[O-])cc1)N1CCC(NS(=O)(=O)c2ccc(Br)cc2)CC1 [TCMDC-139442],11.64
13,COc1cc(Cc2cnc(N)nc2N)cc(OCCCC#N)c1OC [TCMDC-138040],-4.212
14,CC[C@H]1CN2CC[C@H]1C[C@H]2[C@H](O)c1cc(-c2ccccc2C(F)(F)F)nc2ccc(OC)cc12 [TCMDC-141198],-3.019
15,O=S(=O)(Nc1cccc(CCN2CCC(N3CCCCC3)CC2)c1)c1ccccc1C(F)(F)F [TCMDC-134070],2.875
16,O=C(/C=C/c1ccc(Cl)c(Cl)c1)NCCCCCN1CCC(C(=O)Nc2ccc(Cl)c(Cl)c2)CC1 [TCMDC-136124],40.37
17,NS(=O)(=O)c1ccc(CNC(=O)c2cnc3c(O)cccc3c2Nc2cccc(NC(=O)c3ccc(Cl)c(Cl)c3)c2)cc1.O=C(O)C(F)(F)F [TCMDC-139608],34.02
18,CCCCOc1ccc(-c2nc3ccccc3[nH]2)cc1 [TCMDC-123930],57.83
19,CCCC1N=C(N)N=C(N)N1c1ccc(C)c(C)c1 (stereo not drawn) [TCMDC-131301],2.054
20,Oc1cc(Nc2ccnc3cc(I)ccc23)c(F)cc1Cl [TCMDC-138386],-3.325
21,c1cncc(CN2CCCN(c3ccc4c(c3)CCN(Cc3ccc(-c5ncc[nH]5)cc3)CC4)CC2)c1 [TCMDC-136551],-8.506
22,CC(C)c1ccc(CN2CCC(CNC(=O)c3cc(-c4cccc(F)c4)cs3)C2)cc1 (stereo not shown) [TCMDC-134437],107.7
23,c1ccc(CN2CCC(NCc3ccc(-c4ccc(CNCc5cccnc5)cn4)cc3)CC2)cc1 [TCMDC-141613],-15.37
24,CC1CCN(C(=O)[C@H](Cc2c[nH]c3ccccc23)NS(=O)(=O)c2ccc(Cl)cc2)CC1 [TCMDC-125035],69.39

row,SMILES,% Inhibition [%]
1,N#Cc1ccc(N2CCN(Cc3ccc(-c4ccc(-c5nc6ccccc6[nH]5)s4)cc3)CC2)nc1.O=C(O)C(F)(F)F [TCMDC-133119],-24.51
2,CN1CCN(CC(=O)Nc2cccc(-c3cccc(-c4nc5ccc(C(F)(F)F)cc5[nH]4)c3)c2)CC1 [TCMDC-136980],78.77
3,CCCCCC1c2[nH]c3ccccc3c2CCN1C(=O)OCc1ccccc1 (stereo not shown) [TCMDC-134554],-7.791
4,CN(C)CCCOc1ccc(CCCCc2ccc(Cl)cc2C(=O)c2ccccc2)cc1 [TCMDC-131856],31.42
5,CN(Cc1cccc(F)c1)C1CCN(c2cc(NC(=O)c3ccc(F)cc3)ccn2)C1 (stereo not shown) [TCMDC-135004],-24.42
6,Cc1cc(-c2ccc(O)c(CNC3CCCCC3)c2)cnc1N [TCMDC-138129],-11.73
7,Cc1cccc(CN2CCCC3(CCN(Cc4ccccc4O)C3)C2)c1 (stereo not drawn) [TCMDC-124654],29.07
8,O=C(Nc1cccc(CN2CCCN(Cc3cccc(O)c3)CC2)c1)c1cc2ccccc2s1 [TCMDC-141875],-26.68
9,O=S(=O)(Nc1cc2c(cc1O)CCN(C1CCC1)CC2)c1ccc(-c2ccc(F)cc2)cc1 [TCMDC-136084],-82.22
10,CC(=O)N(C)c1cccc(C(=O)Nc2cccc(-c3ccc(-c4nc5ccc(C(F)(F)F)cc5[nH]4)cc3)c2)c1 [TCMDC-137073],81.14
11,COc1cccc(-c2ccc3c(-c4cccc(NC(C)=O)c4)cnc(N)c3c2)c1 [TCMDC-134562],29.05
12,CC(Cc1ccc(OCc2ccc(CCN(C)C)cc2)cc1)NCCc1cccc(Cl)c1 (stereo not shown) [TCMDC-139644],101.3
13,CNc1nc(N/N=C/c2cc([N+](=O)[O-])c(Cl)cc2Cl)nc(Nc2cccc(C(F)(F)F)c2)n1 [TCMDC-124087],-4.111
14,CC(=O)N(C)C1CCN(Cc2cccc(-c3ccc(-c4nc5cc(F)ccc5[nH]4)cc3)c2)C1.O=C(O)C(F)(F)F (stereo not drawn) [TCMDC-133894],26.71
15,O=C(Cc1ccc(NC(=O)c2ccc(O)c(-c3ccc(Cl)c(Cl)c3)c2)cc1)NCCc1ccc(Cl)c(Cl)c1 [TCMDC-140873],3.533
16,Cc1[nH]c(C)c(-c2ccc(Oc3ccc(Cl)cc3)cc2)c(=O)c1Br [TCMDC-137420],17.1
17,Fc1ccc(Nc2ccnc3cc(I)ccc23)c(Cl)c1 [TCMDC-138387],14.07
18,NS(=O)(=O)c1cncc(-c2ccc3nccc(-c4cn[nH]c4)c3n2)c1 [TCMDC-134293],66.05
19,CC1CCCN(C(=O)C(C)Nc2cc(Cl)ccc2N2CCOCC2)C1 (stereo not shown) [TCMDC-125110],85
20,CCc1c(CCNCCCCCCNC(C)Cc2ccc3c(c2CC)OCO3)ccc(OC)c1OC (stereo not shown) [TCMDC-132052],111
21,Cc1[nH]c2ccc(-c3ccc(N(C)C)cc3)cc2c(=O)c1Cl [TCMDC-136188],61.07
22,CCCCCCN1CCCN(Cc2ccc(C(=O)Nc3ccc(CCC)cc3)cc2)CC1 [TCMDC-136424],9.552
23,OCC1CCN(Cc2ccc(-c3ccc(-c4nc5ccc(C(F)(F)F)cc5[nH]4)cc3)cc2)CC1 [TCMDC-133124],-13.18
24,Cc1ccc(NC(=O)Nc2ccccc2F)cc1-c1ccc(C(=O)Nc2ccncc2)cc1 [TCMDC-133706],-10.32

row,SMILES,% Inhibition [%]
1,COC(=O)c1ccc(CC(C)NCC(O)c2cccc(OC(F)(F)F)c2)cc1 (stereo not shown) [TCMDC-131487],26.86
2,Cc1cccc2[nH]c(-c3ccc(-c4cccc(NC(=O)c5cncn5C)c4)cc3)nc12 [TCMDC-137057],-16.54
3,Cc1cc(NCCc2ccccc2)nc(NC(=NCC(=O)OC(C)(C)C)Nc2ccc(C(F)(F)F)cc2)n1 [TCMDC-138520],-13.38
4,COc1cccc(-n2ncc3c(N/N=C/c4ccc(CN(C)CCN(C)C)cc4)ncnc32)c1 [TCMDC-138728],20.85
5,CN1CCCC(CN2CCN(Cc3cccc(-c4ccc(-c5nc6ccc(C(F)(F)F)cc6[nH]5)cc4)c3)CC2)C1 (stereo not shown) [TCMDC-133882],68.4
6,CCC[C@@H]([C@@H](CC1CCCCC1)C(=O)N[C@H](C(=O)Nc1nccs1)C(C)(C)SCCNC(=O)OCc1ccccn1)N(O)C=O [TCMDC-137794],19.2
7,O=C(Nc1cccc(F)c1)NC1CCN(c2ccnc3cc(Cl)ccc23)C1 (stereo not shown) [TCMDC-133655],-21.12
8,NC(=O)c1cccc(CNC(=O)NC[C@H]2CN(Cc3ccc(Cl)c(Cl)c3)CCO2)c1 [TCMDC-138745],31.93
9,CCOc1ccc(-c2nonc2NC(=O)c2ccc(OC)cc2)cc1OCC [TCMDC-125208],49.87
10,CCc1ccc(NC(=O)c2ccc(CN3CCCN(CC4CCCCC4)CC3)cc2)cc1 [TCMDC-136437],-21.72
11,Cn1c(NC(=O)c2ccc(CNC(=O)c3ccc(O)c(-c4ccc(Cl)c(Cl)c4)c3)cc2)nc2ccccc21 [TCMDC-140881],-6.168
12,Cc1cccc2[nH]c(-c3cccc(-c4ccc(NC(=O)c5cnn6cccnc56)cc4)c3)nc12 [TCMDC-136868],-35.86
13,O=C(Nc1ccc(Cl)cc1)Nc1ccc(-c2cccc(-c3nc4ccccc4[nH]3)c2)cc1 [TCMDC-133187],-14.37
14,C=CCOC(=O)N1CCC(CNCc2ccc(-c3cccc(-c4nc5cc(F)ccc5[nH]4)c3)cc2)C1.O=C(O)C(F)(F)F (stereo not drawn) [TCMDC-133044],2.158
15,Cc1cc(-c2ccc(NC(=O)N3CCc4cc(Br)c(N5CCN(C)CC5)cc43)cc2)ccc1C#N [TCMDC-139293],-18.89
16,Cc1[nH]n(-c2cccc(Cl)c2)c(=O)c1-c1ccc(Cl)cc1 [TCMDC-123495],-44.23
17,CC(CN1CCN(C)CC1)C(=O)Nc1ccc(-c2cccc(-c3nc4ccccc4[nH]3)c2)cc1 (stereo not drawn) [TCMDC-137139],81.76
18,c1ccc2c(c1)cc(CNCCCN1CCN(CCCNCc3cc4ccccc4c4ccccc34)CC1)c1ccccc12 [TCMDC-137914],113.5
19,Oc1cccc(Nc2nc(NCc3ccco3)c3ccccc3n2)c1 [TCMDC-124014],8.731
20,CCOc1ccc2nc(NC(=O)c3csnn3)sc2c1 [TCMDC-125075],43.02
21,Cc1ccc(-n2c(Cc3cccc4ccccc34)nnc2SCCC#N)c(C)c1 [TCMDC-123560],-0.8399
22,CC(=O)Nc1ccc(C(=O)Nc2cccc(-c3ccc(-c4nc5ccc(F)cc5[nH]4)cc3)c2)cn1 [TCMDC-136826],-35.51
